High-throughput results (PubChem)
The list is not random: actives were taken first. Their share in the collection is about 2.5%.
PKA-R1A act: PKA-R1A complex activation. PKA-R1A dissociation, Cy5-IP20 fluorescence polarization; scaled: DMSO 0%, 113 µM cGMP 100%. activation, % at 11.4 µM. actives 0.083% (n = 340,000). AID 504707;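 active means percent activation above the mean of all tested compounds plus 3 SD, cut at about 19% in these data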;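 further: higher means more PKAc released from R1A so a rise in polarization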
TMEM16A inh: mouse TMEM16A channel inhibition, primary screen; Q8BHY3; HEK293 TMEM16A/YFP iodide influx fluorescence, ionomycin; normalized B-score (activity score, 25-100; higher = stronger inhibition) at 10 µM; actives 1.2% (n = 310,000); AID 588511;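 active means ratio plate-corrected score three or more library SD toward inhibition, starting fluorescence score within five deviations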;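 further: score derived from kinetic fluorescence span divided by baseline fluorescence per well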
CHT inh: human CHT choline transport inhibition; CHT-expressing cells, membrane potential dye, choline response; active compounds read low; B-score at 10 µM; actives 0.86% (n = 310,000);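 active means B-score over 3 SD under the library average, and starting fluorescence ratio not unusually high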;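 further: choline stimulus applied at its EC90 after an EC20 pre-addition; B-score computed on integrated fluorescence ratio after choline addition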
TMEM16A act: activators or potentiators of mouse TMEM16A chloride channel; HEK293 TMEM16A/YFP-H148Q/I152L, iodide quench fluorescence; active compounds read low; B-score at 10 µM; actives 0.3% (n = 340,000); AID 623877;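 active means fluorescence-ratio B-score plate-corrected deviation score at least 3 library SD below zero, with starting fluorescence score within 5 deviations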;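 further: channel opened by trigger with iodide after compound preincubation; score built on the fluorescence ratio of max minus min over baseline; more negative score means more quench and so TMEM16A activation or potentiation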
CHT PAM: allosterically activates the human high affinity choline transporter | Q9GZV3 | CHT-expressing cells, membrane potential dye, choline EC20; active compounds read high; LV-AA mutant CHT in HEK293 cells | B-score at 10 µM | actives 0.49% (n = 310,000);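 active means initial fluorescence not abnormally high and integrated response B-score, plate-corrected, over 3 SD above library mean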
PKA-R2B activ: activators of human PKA-R2B complex; PKA-R2B holoenzyme dissociation, Cy5-IP20 fluorescence polarization; R2B truncated from residue 108, S112A mutant; 0% DMSO only, 100% 113 µM cGMP; actives 0.079% (n = 340,000); P22694+P31323; activation, % at 11.4 µM;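 active means activation above a cutoff set at the mean over all compounds plus 3 SD, cut at about 18% in these data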;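 further: higher means more holoenzyme dissociation and a rise in polarization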
Target sequence (P31323 whole entry, looked up, other chains not shown, the tested form may be a part): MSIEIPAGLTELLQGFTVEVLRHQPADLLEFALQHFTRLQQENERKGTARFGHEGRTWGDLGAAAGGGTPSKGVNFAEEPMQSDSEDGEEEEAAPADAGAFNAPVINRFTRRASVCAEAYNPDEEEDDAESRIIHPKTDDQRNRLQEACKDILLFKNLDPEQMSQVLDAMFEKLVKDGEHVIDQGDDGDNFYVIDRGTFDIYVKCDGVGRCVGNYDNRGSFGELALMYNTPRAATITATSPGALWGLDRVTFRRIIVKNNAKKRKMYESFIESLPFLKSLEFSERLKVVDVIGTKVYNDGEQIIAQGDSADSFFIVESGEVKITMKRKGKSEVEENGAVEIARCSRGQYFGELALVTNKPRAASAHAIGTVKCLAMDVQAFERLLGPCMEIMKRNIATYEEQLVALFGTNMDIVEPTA
TMEM16A reconf: TMEM16A (mouse) chloride channel inhibition, re-confirmation; shares compounds with TMEM16A inh; AID 652189; HEK293 TMEM16A/YFP-H148Q, iodide quench fluorescence; ionomycin added to raise cell calcium; inhibition, % at 10 µM; actives 39% (n = 2,300);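 active means mean duplicate percent inhibition, scaled so buffer wells are 0 and the reference blocker 100, over three buffer SD above buffer mean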
TMEM16A Ca cntr: counter-screen for TMEM16A inhibitors: effect on calcium mobilization. shares compounds with TMEM16A inh. actives 2% (n = 2,300). AID 652231. calcium response (% of ionomycin), % at 10 µM. TMEM16A/YFP HEK293, Fluo4 calcium mobilization;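 active means duplicate-averaged calcium signal over 20% of the ionomycin maximum, relative to buffer baseline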;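 further: each well's signal is peak minus trough fluorescence divided by its pre-addition baseline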
Parental YFP cnt: acts in parental YFP-HEK293 cells lacking TMEM16A, counter-screen | shares compounds with TMEM16A inh | iodide YFP quench, ionomycin | YFP ratio F(max-min)/F0 at 10 µM | 2,300 tested, under 10 active;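 active means yellow fluorescent protein signal ratio exceeding the buffer control mean by over 5 SD of those controls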;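 further: ratio is mean of duplicate wells from kinetic YFP trace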
ClC-1 rat inh: rat ClC-1 inhibition, TMEM16A specificity screen. shares compounds with TMEM16A inh. CHO ClC-1-YFP, iodide influx fluorescence quench; iodide control reads 0, buffer control 100. ratio percent, % at 10 µM. 2,300 tested, under 10 active. AID 652236;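 active means duplicate-mean ratio percent above the mean of iodide-only control wells, which defines zero, plus 5 of their SD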;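 further: higher percent means stronger block of ClC-1 iodide influx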
A number is an active result; n = inactive; x = no result given.

SMILES	PKA-R1A act	TMEM16A inh	CHT inh	TMEM16A act	CHT PAM	PKA-R2B activ	TMEM16A reconf	TMEM16A Ca cntr	Parental YFP cnt	ClC-1 rat inh
COc1ccc(NC(=O)CCC(=O)NCc2ccco2)c([N+](=O)[O-])c1	n	n	n	n	n	n	x	x	x	x
COc1ccc(-c2csc(NC(=O)C3CCN(C(=O)c4ccc(F)cc4)CC3)n2)cc1OC	n	100	n	n	n	n	20%	n	n	n
N#Cc1c(NC(=O)CSc2ccccn2)oc(-c2ccccc2)c1-c1ccccc1	n	n	n	n	n	n	x	x	x	x
Cc1cc(C)n(CC(=O)NNC(=O)C2CC(=O)N(Cc3ccccc3Cl)C2)n1 (configuration not stated)	n	n	n	n	n	n	x	x	x	x
COC(=O)c1c(-c2ccc(OC)cc2)sc2ccc(N3CCOCC3)cc12	n	x	x	n	x	n	x	x	x	x
CCC(C)N(C(=O)c1csnn1)C(C(=O)NC(C)(C)C)c1ccccc1 (configuration not stated)	n	n	n	x	n	n	n	n	n	n
O=C(Nc1ccc(Br)cc1)c1ccc(F)c(S(=O)(=O)N2CCN(c3ccccn3)CC2)c1	n	25	n	n	n	n	n	n	n	n
Nc1ncnc2c1ncn2C1O[C@H](CO)[C@@H](O)[C@@H]1O (some centres not stated)	n	n	n	n	n	n	x	x	x	x
CCN(C(=O)COC(=O)c1ccccc1Nc1cccc(C)c1C)C1CCS(=O)(=O)C1 (configuration not stated)	n	100	n	n	n	n	n	n	n	n
CCOc1ccc(CN2CCC(n3nccc3NC(=O)CCCc3ccccc3)CC2)cc1	n	25	n	n	n	n	n	n	n	n
O=C(CSc1nc2ccccc2s1)Nc1ccc(N2CCOCC2)c(Cl)c1	n	100	n	n	n	n	n	n	n	n
COc1ccccc1-c1nc(C#N)c(N2CCc3ccccc3C2)o1	n	100	n	n	n	n	n	n	n	n
Cc1c(NC(=O)Nc2cccc(Cl)c2Cl)c(=O)n(-c2ccccc2)n1C	n	n	n	n	n	n	x	x	x	x
CC(=O)Nc1ccc2nc(SCC(=O)Nc3ccc(N4CCOCC4)c(Cl)c3)sc2c1	n	n	n	n	n	n	x	x	x	x
CC(C)CN1CC(COCc2ccccc2)Oc2ccccc2S1(=O)=O (configuration not stated)	n	x	x	x	x	n	x	x	x	x
CCOC(=O)C1CCN(C(=O)COc2ccc(Br)cc2Br)CC1	n	n	n	n	n	n	x	x	x	x
COC(=O)CCn1c(C)cc(C(=O)COc2ccccc2C(N)=O)c1C	n	n	n	n	n	n	21.0%	n	n	n
Cc1ccc(NC(=O)c2ccc(CN3CCc4ccccc4C3)cc2)cc1	n	25	n	n	n	n	n	n	n	n
O=C(CCNC(=O)c1ccc(Br)cc1)Nc1ccc(S(=O)(=O)N2CCOCC2)cc1	n	x	x	n	x	n	x	x	x	x
CCOc1cc(/C=N/N=C(/N)c2nonc2N)cc(Br)c1OCc1ccc(Cl)cc1	n	100	n	n	n	n	n	n	n	n
O=C(CN1CCN(S(=O)(=O)c2ccccc2)CC1)N1CCCCC1	n	x	x	n	x	n	x	x	x	x
COC(=O)CCCn1c(C)cc(C(=O)CCl)c1C	n	n	n	n	n	n	x	x	x	x
